Source: PubChem BioAssay (National Center for Advancing Translational Sciences (NCATS))
Only some compounds are listed: those with a hit (about 0.31% of all), similar ones and a draw of the others.
TRPV1 potentiator – human TRPV1 potentiation. Q8NER1. potentiation, % at 8.33 µM. TRPV1-expressing cells, Fluo-8 calcium influx, capsaicin EC20 potentiation. 320,000 tested, 0.02% active; in the data active = potentiation above about 80%; inconclusive = between about 30% and that limit; also: 0% is about no effect
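Fluo-8 calcium influx in TRPV1-expressing cells, kinetic read (ex 480/em 520 nm). Compound added and read 3 min for agonist activity, followed by capsaicin at EC20 final and 2 min further read for enhancement.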
TRPML1 ag – agonists of human TRPML1 channel | Q9GZU1 | TRPML1-expressing cells, Ca2+ dye fluorescence, FDSS | activation, % (no concentration beside the values) | 410,000 tested, 0.12% active | AID 624414; in the data active = activation above about 50%; inconclusive = mostly about 30% to 49%; also: 0% is about no effect
Target sequence (Q9GZU1 whole entry, looked up): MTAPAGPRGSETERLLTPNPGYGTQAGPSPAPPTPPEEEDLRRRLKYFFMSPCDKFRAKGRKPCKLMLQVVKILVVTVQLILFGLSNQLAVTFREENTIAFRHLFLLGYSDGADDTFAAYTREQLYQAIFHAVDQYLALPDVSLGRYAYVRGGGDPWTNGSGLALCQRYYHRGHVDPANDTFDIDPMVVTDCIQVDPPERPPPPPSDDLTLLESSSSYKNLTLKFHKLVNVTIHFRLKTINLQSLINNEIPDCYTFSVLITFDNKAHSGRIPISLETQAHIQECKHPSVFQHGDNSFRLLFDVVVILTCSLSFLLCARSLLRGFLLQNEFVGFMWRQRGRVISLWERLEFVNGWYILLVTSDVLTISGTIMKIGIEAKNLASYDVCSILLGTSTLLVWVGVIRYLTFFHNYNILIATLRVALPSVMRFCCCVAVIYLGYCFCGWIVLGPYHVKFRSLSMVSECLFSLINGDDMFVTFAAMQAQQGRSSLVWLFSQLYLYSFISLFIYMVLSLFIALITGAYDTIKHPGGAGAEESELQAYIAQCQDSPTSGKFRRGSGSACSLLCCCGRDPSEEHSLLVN
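In this qHTS format, compounds were pin-transferred onto Ca8-dye-loaded TRPML1-DL cells induced with Tet overnight, and intracellular Ca2+ fluorescence was recorded kinetically for 110 s after a 10 s baseline. A subsequent 4uM final 54-4 (EC80) addition followed by a second 110 s read served as the antagonist phase.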
TRPML1 blocker – blocks the human TRPML1 channel. Q9GZU1. TRPML1-inducible cells, Ca2+ dye fluorescence, FDSS; active compounds read low; inhibition of EC80 agonist-evoked calcium signal. activity change, negative = inhibition, % (concentration not given with the values). 390,000 tested, 0.02% active. AID 624415; in the data active = activity change below about -50%; inconclusive = between about -30% and that limit;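 also: stimulus is agonist 54-4 at its EC80 concentration; % is scaled to controls: 0 for no effect and ±100 for the full control effect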
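Tet-induced TRPML1-DL cells loaded with Ca8 no-wash calcium dye were read kinetically on FDSS. Compound addition was followed by EC80 agonist 54-4 (4 uM final); inhibition was read over 110 s.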
TRPV1 agonist – agonists of human vanilloid receptor 1 (TRPV1). Q8NER1. TRPV1-expressing cells, Fluo-8 calcium influx, agonist mode. activation, % at 8.33 µM. 320,000 tested, 0.19% active. AID 540275; in the data active = activation above about 80%; inconclusive = between about 30% and that limit; also: 0% is about no effect
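TRPV1-expressing cells were cultured overnight at 35.5C and loaded with Fluo-8 calcium dye for 40 to 90 min at room temperature. After a 10 s baseline, compound was added and calcium influx was read kinetically for 3 min (ex 480/em 520 nm).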
An asterisk follows results filed as active; u = inconclusive; x = no result given.

SMILES | TRPV1 potentiator | TRPML1 ag | TRPML1 blocker | TRPV1 agonist
Cc1cc(Cl)ccc1OC(C)C(=O)Nc1ccccc1N1CCOCC1 (centres undefined) | -11 | 1 | 15 | 11
COc1ccc(C)cc1Nc1nc2c(S(=O)(=O)c3cc(C)ccc3C)nnn2c2ccsc12 | x | -1 | -4 | x
Cc1cc(CNC(=S)Nc2ccc(Br)cc2Cl)nn1C | -22 | 1 | 19 | 94*
Cc1nn(-c2ccccn2)c2c1-c1nc(N)sc1CC2 | x | -1 | x | x
Cc1cccc(C(C)n2nnc3ccccc32)c1O (centres undefined) | 86* | 0 | -6 | 12
O=C(Nc1ccc2[nH]c(=O)[nH]c2c1)Nc1ccc(F)cc1F | 23 | -1 | -3 | u
Nc1ccc(/C=C/c2nccc3ccccc23)cc1 | x | 3 | x | x
O=C1N/C(=N\S(=O)(=O)c2ccccc2)S/C1=C\c1cc([N+](=O)[O-])ccc1O | -1 | 51* | 2 | 29
COc1ccc(Oc2ncnc3c2oc2ccccc23)cc1 | x | 2 | 15 | x
O=C1CCC/C(=N/NC(=O)c2sc3ccccc3c2Cl)C1 | 15 | 58* | -7 | 23
COc1cc(/C=C/C(=O)/C=C(O)/C=C/c2ccc(O)c(OC)c2)ccc1O | 5 | u | 2 | u
C[C@H]1C(=O)N(S(=O)(=O)c2ccc([N+](=O)[O-])cc2)[C@H]1c1ccc(F)cc1 | x | 2 | -4 | x
COc1ccccc1OCCn1c(C(C)Oc2ccccc2)nc2ccccc21 (centres undefined) | x | 5 | 68 | x
O=C(C[C@H]1C(=O)N(Cc2ccccc2)C[C@@H]1Cc1ccccc1)Nc1ccccc1 | 6 | 0 | 4 | u
Cc1c(OCC(=O)N2CCC(C(=O)O)CC2)ccc2c1oc(=O)c1ccccc12 | u | x | x | -1
COC(=O)c1cccc(NC(=O)c2ccc3c(c2)C(=O)N(C(C)(C)C)C3=O)c1 | -12 | 2 | 0 | 107*
CCc1cc[n+](CC(=O)c2ccc(F)cc2)cc1C(=O)O | x | 0 | x | x
CCc1cccc(C)c1NC(=O)CSc1nc2c(c(=O)[nH]1)CCC2 | x | 3 | -12 | x
COc1ccccc1N1N=C(c2ccc([N+](=O)[O-])cc2)CC1c1ccccc1 (centres undefined) | 9 | 69* | -16 | 6
Cc1ccc2c(C)c(C(=O)NCC3CCOCC3)oc2c1C | x | -1 | 11 | x
Cc1cc(O)ccc1C1(c2ccc(O)cc2C)OC(=O)c2ccccc21 | 15 | 0 | 22 | 2
Cc1ccc(-n2ncc(C(=O)N3CCN(c4ccccn4)CC3)c2C2CCN(C(=O)OC(C)(C)C)CC2)cc1C | x | 0 | -4 | x
C(=C\c1ccnc2ccccc12)/c1ccc2ccccc2n1 | x | -1 | x | x
O=C(Nc1ccncc1)C1CCN(S(=O)(=O)c2ccccc2C(F)(F)F)CC1 | -5 | 0 | 1 | 83*
Cc1ccc(-c2nc(=Nc3c(C)cc(C)cc3C)sn2-c2ccccc2)cc1 | x | 8 | x | x
SMILES | TRPV1 potentiator | TRPML1 ag | TRPML1 blocker | TRPV1 agonist
CCNc1ccc2noc3c2c1C(=O)c1ccccc1-3 | -2 | 63* | 4 | u
COc1ccc2c(c1)C/C(=C\c1ccc(N(C)C)cc1)C2=O | x | 72* | x | x
Cc1ccnc2ccc3ccccc3c12 | x | 0 | x | x
Clc1ccccc1CN(Cc1ccccc1)C(c1cccs1)c1nnnn1C1CCCC1 (centres undefined) | 1 | 0 | 16 | 28
CC(=O)N1CCOc2ccc(S(=O)(=O)N3CCC(C)CC3)cc21 | 15 | 0 | -59* | -3
COc1ccc(C(=O)N(C)C2CCCN(Cc3ccccc3F)C2)cc1OC (centres undefined) | 82* | -1 | 4 | -3
S=c1[nH]nc(-c2ccccn2)n1/N=C/c1ccc(Cl)c(Cl)c1 | 26 | 0 | 9 | 1
O=C(Nc1ccc(Cl)cc1)c1ccc2ncsc2c1 | -7 | 0 | -2 | u
Cn1c(=O)c(NCCO)c2c3c(cccc31)C(=O)c1ccccc1-2 | x | 93* | -4 | x
CC1CCN(S(=O)(=O)c2ccc(C(C)C)cc2)CC1 | 0 | 115* | -10 | -2
Cc1cc(C)c(-c2noc(C(=O)OC(C)(C)C)c2C(=O)OC(C)(C)C)c(C)c1 | 14 | 53* | -3 | 2
Cc1ccc(CNC(=O)CSCc2ccc(F)cc2)cc1 | -10 | 1 | -2 | 81*
Cc1cccc(N2CCN(C(=O)c3cnn(-c4ccc(F)cc4F)c3C3CCN(C(=O)OC(C)(C)C)CC3)CC2)c1C | x | 93* | -63* | x
Cc1cccc(OCC(=O)Nc2ccccc2C(=O)OCc2cc(=O)n3nc(C4CC4)sc3n2)c1 | x | -1 | 7 | x
N#C/C(=C/c1ccc(-c2ccc(S(N)(=O)=O)cc2)o1)C(=O)Nc1ccccc1 | 11 | 1 | -17 | -1
CCCCCCC1CCC(C(=O)N2CCOCC2)CC1 (centres undefined) | -17 | 1 | -2 | 89*
O=[N+]([O-])c1ccc(NS(=O)(=O)c2ccc(Cl)c(Cl)c2)cc1 | x | 0 | x | x
CCCC(c1nnnn1Cc1cccs1)N1CCN(c2nc3ccccc3s2)CC1 (centres undefined) | u | 61* | -18 | -2
CCN1CCOC(=O)C1CC(=O)Nc1cc(C)ccc1OC (centres undefined) | x | 4 | -9 | x
Cc1cc[n+](CCC2CCCCC2)c2ccccc12 | x | -1 | x | x
Clc1ccc(/C=C/c2ccnc3ccccc23)c(Cl)c1 | x | 0 | x | x
C/C(=N\Nc1ccc2nncn2n1)c1ccc(Br)s1 | -10 | 2 | -10 | 96*
O=C1OC2(c3ccccc31)c1cc(I)c(O)c(I)c1Oc1c2cc(I)c(O)c1I | -23 | x | x | 88*
CCNc1c2c3c(cccc3n(C)c1=O)C(=O)c1ccccc1-2 | -9 | 67* | -29 | 86*
CCCOc1cc(N(CC)CC)ccc1/C=C(/C#N)c1nc2ccc(C)cc2[nH]1 | -10 | u | 32 | u
SMILES | TRPV1 potentiator | TRPML1 ag | TRPML1 blocker | TRPV1 agonist
Cc1ccc(C)c(N2CCN(S(=O)(=O)c3c(C(=O)N4CCC(C)CC4)c(C)n(C)c3C)CC2)c1 | x | 55* | -13 | x
COc1cccc(CNC(=O)CCn2ccc3cc(S(=O)(=O)N4CCCC4)ccc32)c1 | 10 | -1 | 15 | 89*
CCCN1CCN(C(=O)Nc2ccc(C(=O)OCC)cc2)CC1 | -8 | 0 | -2 | 3
O=C(Nc1ccc(Cl)cc1)c1ccc2snnc2c1 | -15 | -1 | -4 | 88*
COc1cc2cc(C#N)c(SCC(=O)OC(C)C)nc2cc1OC | x | -1 | x | x
Nc1c(-c2nc(-c3cccs3)no2)nnn1-c1cccc(Cl)c1 | x | 3 | 17 | x
O=C(/C=C/c1ccc(F)cc1)Nc1ccc2[nH]c(=O)[nH]c2c1 | 0 | 0 | 8 | 83*
COCCNC(=O)CCc1c(C)nc2c(c(C)nn2-c2ccc(C)cc2)c1C | 7 | 1 | -12 | 85*
Cn1c(=O)c(NCCc2ccccc2)c2c3c(cccc31)C(=O)c1ccccc1-2 | 23 | 104* | -11 | 92*
